Screens from PubChem BioAssay.
PI4K2A inh: qHTS for small molecular inhibitors of PI4K2A; Phosphatidylinositol 4-kinase type 2-alpha (Homo sapiens), Q9BTU6; purified PI4K2A, ADP-Glo luminescence, 1 h; hits give low values; activity change, negative = inhibition, % at 76.9 µM; 0.13% of 420,000 active; AID 1346378, 2018; in the data active means activity change below about -50%; inconclusive means mostly about -30% to -49%;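 further: -100% = wells without enzyme as full effect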
Target sequence (Q9BTU6 whole entry, looked up): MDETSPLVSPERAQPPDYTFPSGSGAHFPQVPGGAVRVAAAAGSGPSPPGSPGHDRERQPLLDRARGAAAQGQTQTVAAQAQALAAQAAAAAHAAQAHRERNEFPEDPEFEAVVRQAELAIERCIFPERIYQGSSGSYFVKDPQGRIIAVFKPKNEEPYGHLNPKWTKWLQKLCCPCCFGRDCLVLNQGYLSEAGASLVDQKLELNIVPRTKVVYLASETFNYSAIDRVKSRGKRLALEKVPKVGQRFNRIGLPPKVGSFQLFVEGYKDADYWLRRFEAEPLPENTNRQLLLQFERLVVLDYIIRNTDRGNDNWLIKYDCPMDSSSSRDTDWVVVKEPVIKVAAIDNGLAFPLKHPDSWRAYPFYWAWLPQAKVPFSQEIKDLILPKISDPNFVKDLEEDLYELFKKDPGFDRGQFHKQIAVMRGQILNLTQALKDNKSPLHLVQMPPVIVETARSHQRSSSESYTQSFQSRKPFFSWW
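Compounds are screened against recombinant PI4K2A using PI as substrate and ATP, the latter dispensed at 300 microM. Reactions run one hour at ambient temperature before ADP-Glo detection; full inhibition defined by wells lacking enzyme.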
GCN5L2 inh: qHTS Assay for Inhibitors of GCN5L2. AID 504327, 2011. GCN5L2 HAT assay, ThioGlo1 CoA-SH fluorescence. Histone acetyltransferase KAT2A (Homo sapiens), Q92830. 0.21% of 390,000 active. Potency, µM (doses to about 58.9 µM), for the others: at the highest dose activity change, negative = inhibition, most hits filed as inhibitors; further: potency means the concentration at half of the fitted maximal effect
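Fluorescence readout, Ex340nm/Em540nm: ThioGlo1 (50uM final) reacts with free CoA thiol released as 20nM GCN5L2 acetylates H3(1-25) peptide (75uM) using acetyl-CoA (70uM). Compound and enzyme sat 15 min beforehand; 20 min room-temperature reaction.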
PLK1 PBD inh: qHTS for Inhibitors of PLK1-PDB (polo-like kinase 1 - polo-box domain): Primary Screen; Plk1 PBD binding of FITC phosphopeptide, fluorescence polarization; 2.8% of 360,000 active; Potency, µM, for inactives: max response, negative = inhibition, most hits filed as inhibitors; further: potency means the concentration at half of the fitted maximal effect; series mostly up to about 57 µM; nearly all actives have a fitted effect of over 65% in size
VDR inhibitor: Inhibitors of the vitamin D receptor (VDR): qHTS. Vitamin D3 receptor (Homo sapiens), P11473. Potency, µM, for the others: max response, negative = inhibition, hits mostly inhibitors. VDR-SRC2-3 peptide fluorescence polarization, 2 h. AID 504847, 2011. 0.93% of 400,000 active; further: potency means the concentration at half of the fitted maximal effect
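Measured by FP: displacement of SRC2-3 coactivator peptide from VDR by library compounds, following a two-hour ambient incubation.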
GLS inhibitor: qHTS for Inhibitors of Glutaminase (GLS); Glutaminase kidney isoform, mitochondrial (Homo sapiens), O94925; GLS enzymatic activity, qHTS titration; Potency, µM (doses to about 45.5 µM), for the others: at the highest dose activity change, negative = inhibition, usual class: inhibitors; 0.21% of 410,000 active; AID 624170, 2012; further: potency means the concentration at half of the fitted maximal effect
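hKGA in 45 mM KH2PO4 (pH 8.2), 0.02% Tween-20 with compound, then 1mM L-Glutamine (stock as added) plus glutamate oxidase/HRP/Amplex red coupling mix. Fluorescence read initially and after 30 min at RT; signal change reflects glutamate formation.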
Active calls of the source: *; ? = inconclusive; · = no result shown; ! = repeats disagree; [ ] = dose if it differs, or a comment. An excerpt weighted towards active compounds, which were near 3.1% of everything screened. Unless noted, the call rests on the fitted dose curve; in most records, active means well fitted curve in the direction sought with a large enough effect; inconclusive means small, poorly fitted or top-dose-only effect, or another doubt; inactive means no such curve, though single readings can be large; an effect the other way counts as inactive or inconclusive. Unless noted, on the % scale 0 is the no-effect control and ±100 the full control effect.

SMILES	PI4K2A inh	GCN5L2 inh	PLK1 PBD inh	VDR inhibitor	GLS inhibitor
Nc1ccc(NC(=O)c2cc(Cl)ccc2O)c(Cl)c1	·	·	·	4%	·
O=C(CSc1ncc(-c2ccccc2)[nH]1)Nc1ccc(Cl)cc1	0	-13%	·	0%	18%
CCSc1n[nH]c2nc3c(c(=O)n12)C1(CCCCC1)Cc1ccccc1-3	0	-9%	13µM*	?	1%
Cc1cccc(CNC(=O)c2ccc(NC(=O)C3=CSCCO3)cc2)c1	-3	-9%	27µM*	?	-30%
Cc1ccc(C(=O)N/C(=C/c2ccc(C(C)C)cc2)C(=O)NCCCN2CCOCC2)cc1	-2	-1%	4%	-8%	4%
CCN(CC)/C(N)=N/c1nc(C)cc(C)n1	-4	-5%	-3%	-10%	10%
COc1ccc(C(=S)N2CCCCCC2)cc1	-6	-5%	27µM*	?	-7%
O=c1[nH]c(=S)[nH]c2c1C(c1ccc(Br)cc1)c1c([nH]c(=S)[nH]c1=O)O2	-56*	14µM*	6µM*	89µM*	?
c1nc(NCC2CCOC2)c2cc(-c3ccc4c(c3)OCO4)ccc2n1 (centres undefined)	-8	·	·	·	·
O=C(NC1CCCCN(Cc2cccc(C(F)(F)F)c2)C1=O)c1cccc(C(F)(F)F)c1 (centres undefined)	0	·	·	·	·
Cc1cc(-c2n[nH]c(=S)o2)c(C)n1-c1ccccc1	-7	-4%	-16%	-7%	9%
COc1ccc(OC)c(C2CC(=O)N3CN(c4ccccc4)CSC3=C2C#N)c1 (centres undefined)	-11	28µM*	27µM*	20µM*	15%
COc1ccccc1C(c1nnnn1Cc1ccccc1)N1CCN(C2CCCC2)CC1 (centres undefined)	-18	0%	30µM*	-14%	-10%
CCN1CCN(C(=S)c2ccc(OC)cc2)CC1	-4	30%	9.5µM*	0%	14%
CCOC(=O)c1c(C)oc2c1c(C(c1cccnc1)N1CCN(C)CC1)c(O)c1ccccc12 (centres undefined)	·	-7%	·	·	·
COc1ccc(CCN(C)Cc2c(O)ccc3ccccc23)cc1OC	2	-19%	21µM*	?	25%
Nc1ccc(Oc2ncccn2)cc1	-54*	-8%	?	?	-25%
O=C(O)CSc1nnc2c(n1)[nH]c1ccccc12	2	-9%	24µM*	-18%	6%
C[N+](C)(C)CC(O)CC(=O)[O-] (centres undefined)	-2	·	·	·	·
O=C(Nc1ccc(F)cc1)Nc1c(-c2ccccc2)nc2ncccn12	-4	·	·	·	·
CC1=C(C#N)C(/C=N/OCc2ccc(F)cc2Cl)CC(=O)N1 (centres undefined)	3	0%	30µM*	?	33%
O=S1(=O)CC2c3ccccc3CN2CN1Cc1ccc(F)cc1 (centres undefined)	-3	·	·	·	·
C[C@H](NC(N)=O)C(=O)Nc1ccc(OCc2ccccc2)cc1	-13	30%	8%	0%	-2%
Nc1cc(S(=O)(=O)N2CCCCC2)ccc1N1CCCCC1	-1	-9%	-1%	-8%	29%
COc1ccc(-n2c(SCC(=O)Nc3ccccc3-c3ccccc3)nnc2-c2ccccn2)cc1	-3	·	·	·	·
SMILES	PI4K2A inh	GCN5L2 inh	PLK1 PBD inh	VDR inhibitor	GLS inhibitor
COc1ccc(S(=O)(=O)N(C(=O)C(C)C)c2ccc3oc(=O)sc3c2)cc1	1	-6%	-23%	79µM*	-1%
CCOc1ccc(NC(=S)Nc2ccc(Br)cc2Cl)cc1	2	-9%	-22%	-24%	-1%
CC(C)NC(=O)N[C@H]1C[C@@H]2O[C@H](CO)CC[C@@H]2O[C@@H]1CCc1ccc(-c2ccc(F)cc2)cc1	-1	·	·	·	·
COc1ccc(Oc2nc3c(c(=O)n(C)c(=O)n3C)n2Cc2ccccc2)cc1	2	0%	27µM*	-17%	1%
CCc1cccc(N(C(=O)c2csnn2)C(C(=O)NC(C)(C)C)c2ccncc2)c1 (centres undefined)	0	16%	27µM*	9%	14%
CC(C)NC(=O)c1ccc(CSCc2ccccc2Cl)o1	1	0%	-8%	-14%	7%
Cc1cc(O)c(C(C)C)cc1N=Cc1ccc([N+](=O)[O-])cc1	-4	·	-23%	50µM*	0%
CCCOc1ccccc1N1C(=O)CC(N(O)c2ccccc2)C1=O (centres undefined)	8	-4%	-9%	-8%	1.1µM*
CC(=O)N1c2ccc(S(=O)(=O)NCCC(=O)NCc3ccc(N(C)C)cc3)cc2CC1C (centres undefined)	-1	-5%	11µM*	?	?
CCOC(=O)c1sc(=S)n(-c2ccccc2)c1NC(C)=O	-3	-1%	?	?	0%
Cc1nc(CSc2ccc(Cl)cc2)cc(N2CCOCC2)n1	-3	-2%	?	-4%	8%
CCn1c(=S)sc2c(=O)n(-c3ccccc3)c(=S)[nH]c21	1	-15%	-15%	-9%	1%
CC1CCN(c2oc(/C=C/c3ccc(F)cc3)nc2C#N)CC1	-2	-1%	·	8%	-18%
COc1ccccc1-c1nn2c(C3COc4ccccc4O3)nnc2s1 (centres undefined)	1	2%	12µM*	71µM*	·
C=Cc1c(C)c2cc3nc(cc4[nH]c(cc5nc(cc1[nH]2)C(C)=C5CCC(=O)O)c(CCC(=O)OC)c4C)[C@@]1(C)C3=CC=C(C(=O)OC)[C@H]1C(=O)OC (tested in a mixture with another compound)	·	4%[21.4 µM]	·	1.1µM*	?
Clc1ccc(Cn2c3c(c4ccccc42)CCc2cc4ccccc4nc2-3)cc1	·	·	·	-24%	·
CCOCCn1c(=O)c2c(nc3n2CC(C)CN3Cc2ccccc2)n(C)c1=O (centres undefined)	5	-3%	30µM*	-20%	0%
O=C(CCCSc1ccccc1)Nc1nc(-c2ccccn2)cs1	4	-9%	21µM*	?	-4%
O=c1c2ccccc2n(Cc2ccno2)n1[C@@H](Cc1ccccc1)Cn1cc(C2CCCC2)nn1	2	·	·	·	·
CCOC(=O)C1CCN(C(C(=O)NC2CCCCC2)c2ccc(OC)cc2)CC1 (centres undefined)	11	1%	27µM*	-24%	-5%
O=C(Nc1ccccn1)c1cccs1	5	·	3.4µM*	-12%	?
O=C(O)c1ccc(N2C(=O)/C(=C/c3ccc(-c4ccc([N+](=O)[O-])cc4)o3)C=C2c2ccccc2)cc1	-6	-18%	12µM*	?	?
